Molecules are shown by their SMILES. pKd: −log10 of the molar value.
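Also: kd values determined as follow-up on hits from a single-replicate KINOMEscan panel screen.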

The first test concerns TGFBR1.
The pKd is the negative decadic logarithm of the Kd, by convention in mol/L. `Cc1cccc(-c2nc(C)cc(Nc3ccncc3)n2)n1` [GSK257997]: the negative-log Kd (pKd) is 6.70. `Cl.c1ccc(-c2n[nH]cc2-c2ccnc(-c3ccc(CN4CCOCC4)cc3)c2)nc1` [GW776245]: the pKd is 6.82. `Cc1ccc(-c2cc(-c3c[nH]nc3-c3ccccn3)ccn2)cc1` [GW684088] had a pKd of 6.59.

The subject of another test is TGFBR2.
With `Cc1csc(-c2nc(Nc3ccncc3)c3ccccc3n2)n1` [GW869640], the pKd was 6.60. Still for that read-out and setting: the result for `Cc1cccc(-c2nc(Nc3ccncc3)c3ccccc3n2)n1` [GW855857] reads 6.54; that for `Cl.c1ccc(-c2n[nH]cc2-c2ccnc(-c3ccc(CN4CCOCC4)cc3)c2)nc1` [GW776245], 6.68.

These data come from article PMC5540273 (PLoS ONE, 2017).
